# Experimental data from PubChem BioAssay AID2227 (Johns Hopkins Ion Channel Center, 2009).
# Hit rate of the full screen: of about 310,000 compounds, about 1,300 (0.42%) were called active.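 Rule for the calls: active = B-score of calcium response area above 5 SD of library B-scores, with initial fluorescence ratio within 5 SD of library; inactive = the rest.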 Shown is part of a subset that was picked to be rich in actives.
# Molecular target: Short transient receptor potential channel 4 (Mus musculus) (UniProt Q9QUQ5)
# Assay: TRPC4 channel potentiators under submaximal DAMGO – cell-based, mouse TRPC4beta, HEK293 mu-opioid, Fluo-4 calcium, primary screen (AID 2227);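 for B-score: B-score of integrated fluorescence ratio over time as area under calcium response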
# Details: DAMGO EC20, Fluo-4 Ca2+ flux, at 10 µM; stronger effect = higher value
# Sequence of Short transient receptor potential channel 4 (Mus musculus) (Q9QUQ5 whole entry, looked up): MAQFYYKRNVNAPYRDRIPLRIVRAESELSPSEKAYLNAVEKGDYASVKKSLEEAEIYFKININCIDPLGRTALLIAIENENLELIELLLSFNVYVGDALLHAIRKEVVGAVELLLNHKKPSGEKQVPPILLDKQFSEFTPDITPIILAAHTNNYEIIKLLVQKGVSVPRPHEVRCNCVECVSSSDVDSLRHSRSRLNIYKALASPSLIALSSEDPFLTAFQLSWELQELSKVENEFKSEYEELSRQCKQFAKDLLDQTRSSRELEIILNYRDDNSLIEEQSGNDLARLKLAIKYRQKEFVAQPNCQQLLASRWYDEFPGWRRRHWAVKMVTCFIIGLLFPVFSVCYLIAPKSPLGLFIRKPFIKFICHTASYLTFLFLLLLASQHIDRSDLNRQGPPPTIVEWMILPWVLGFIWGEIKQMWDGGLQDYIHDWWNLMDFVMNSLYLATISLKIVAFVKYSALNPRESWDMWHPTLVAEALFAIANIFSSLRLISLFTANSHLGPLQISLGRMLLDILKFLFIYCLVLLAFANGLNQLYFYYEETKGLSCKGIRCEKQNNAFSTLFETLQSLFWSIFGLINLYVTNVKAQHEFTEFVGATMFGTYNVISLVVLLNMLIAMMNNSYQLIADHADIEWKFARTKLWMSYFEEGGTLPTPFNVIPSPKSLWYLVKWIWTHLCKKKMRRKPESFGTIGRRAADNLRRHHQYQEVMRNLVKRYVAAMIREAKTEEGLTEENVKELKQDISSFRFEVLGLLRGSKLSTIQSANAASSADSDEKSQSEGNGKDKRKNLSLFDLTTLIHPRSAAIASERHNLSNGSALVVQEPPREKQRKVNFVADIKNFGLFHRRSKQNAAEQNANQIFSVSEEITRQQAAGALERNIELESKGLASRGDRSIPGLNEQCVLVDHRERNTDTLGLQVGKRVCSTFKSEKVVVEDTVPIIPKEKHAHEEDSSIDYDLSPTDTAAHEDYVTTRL
row,SMILES,B-score
1,CN(C)CCCN(Cc1cc2cc3c(cc2[nH]c1=O)OCCO3)C(=O)NC1CCCCC1,inactive
2,CCOc1cc(C(=S)N2CCOCC2)ccc1O,inactive
3,CCOc1ccc(Br)cc1S(=O)(=O)Nc1ccc(C(=O)OC(C)C(=O)N(C)c2ccccc2)cc1 (centres undefined),inactive
4,CN(C)CCCSc1ccccc1NC(=O)/C=C/c1ccccc1,inactive
5,Cc1cc2cc3c(N)[nH]nc3nc2cc1C,11 (active)
6,COc1ccccc1NC(=O)Nc1nc(CC(=O)Nc2ccccc2F)cs1,inactive
7,OCCNc1nc2ccccc2n1-c1ncnc2sc3c(c12)CCC3,inactive
8,Cc1ccc(NC(=S)NC(=O)c2ccc(-c3ccccc3)cc2)cc1,inactive
9,CCn1cc(C(=O)NCC(=O)NC(C)(C)CO)c(=O)c2cc3c(cc21)OCO3,inactive
10,NC(=O)C1=C[C@H](c2csc3ccccc23)C[C@H](OCc2ccc(CO)cc2)O1,inactive
11,CCc1ccc2c(c1)C1(NN=C(c3ccccc3)S1)C(=O)N2 (centres undefined),11 (active)
12,C/C(=C/c1ccccc1)C(=O)N1CCN(c2ccccc2)CC1,inactive
13,Cc1ccc(-c2nnn(CC(=O)N(CCO)C(C(=O)NC(C)(C)C)c3ccncc3)n2)cc1 (centres undefined),10 (active)
14,CC[C@@H](C)[C@H](NC(=O)CCc1c(C)c2cc3c4c(oc3c(C)c2oc1=O)CCCC4)C(=O)O,inactive
15,O=C(NC1CC1)C1=C[C@H](c2c[nH]c3ccccc23)C[C@H](OCc2ccc(CO)cc2)O1,11 (active)
16,Cc1sc2nc(SCCO)n(-c3ccccc3)c(=O)c2c1C,inactive
17,CCn1cc(C(=O)N2CC=C(c3ccccc3)CC2)c(=O)c2ccc(C)nc21,inactive
18,CC(=O)N1c2ccc(S(=O)(=O)N3CCC(C(=O)N4CCN(c5ccccc5)CC4)CC3)cc2CC1C (centres undefined),inactive
19,COc1ccc(S(=O)(=O)n2cnc3ccccc32)c(C)c1,inactive
20,N=c1c2c3c(sc2ncn1N)CCCCC3,10 (active)
21,COc1cc(/C=C2/SC(=S)N(Cc3ccccc3)C2=O)cc(OC)c1O,inactive
22,CSc1nnc(C2CCCN(CC(=O)Nc3ccccc3N3CCOCC3)C2)n1C(C)C (centres undefined),inactive
23,Cc1c(NC(=O)C(=O)N/N=C/c2cccs2)c(=O)n(-c2ccccc2)n1C,inactive
24,CCOC(=O)NN1C(=O)c2ccccc2NC1c1ccccc1O (centres undefined),inactive
25,Cc1c(-c2nn(C)c(=O)c3ccccc23)oc2ccc(F)cc2c1=O,inactive
26,CC1=C(C(=O)OCC2CCCCC2)C(c2ccc(F)cc2)NC(=O)N1 (centres undefined),inactive

row,SMILES,B-score
1,CCn1cc(C(=O)NCCO)c(=O)c2cc(F)c(N3CCN(C)CC3)cc21,inactive
2,O=C1c2ccccc2C(=O)c2c1cccc2N1CCN(Cc2ccccc2)CC1,14 (active)
3,O=C(Nc1nnc(SCc2c(Cl)cccc2Cl)s1)c1cccc([N+](=O)[O-])c1,inactive
4,Cc1ccc(NC(=O)c2cnc(SCC(=O)NCC3CCCO3)n(C)c2=O)cc1 (centres undefined),inactive
5,Cc1[nH][nH]c(=O)c1N=Nc1ccccc1,inactive
6,NS(=O)(=O)c1ccc(NC(=O)COC(=O)c2cc3ccccc3oc2=O)cc1,inactive
7,COc1cccc(NC(=O)CSc2nccn(-c3ccc4c(c3)OCCO4)c2=O)c1,inactive
8,COC(=O)c1ccc(C(=O)OC)c(NC(=S)N2CCN(c3cc(Cl)ccc3C)CC2)c1,inactive
9,CCn1cc(CN2CCN(CC(C)(C)C)C(CCO)C2)c2ccccc21 (centres undefined),inactive
10,CC(Sc1nn(-c2ccc(Cl)cc2)c(=S)s1)C(=O)NCC1CCCO1 (centres undefined),inactive
11,COc1ccc(-c2nnn(CC(=O)N(CCO)C(C(=O)NC3CCCC3)c3ccc(F)cc3)n2)cc1 (centres undefined),inactive
12,CC(=O)Nc1ccc(C(=O)CSc2nnc(Cc3ccccc3)o2)cc1,inactive
13,COc1nnc(-c2ccc(C)c(S(=O)(=O)N(C)C)c2)c2ccccc12,inactive
14,CCC(=O)/C(=C(/O)c1ccccc1)c1nc2ccccc2[nH]1,inactive
15,Oc1cccc(/C=N/Nc2ccc(Cl)nn2)c1O,inactive
16,CCCOc1ccccc1C1CC(=O)Nc2cc3c(cc21)OCO3 (centres undefined),14 (active)
17,O=C(c1ccc(NS(=O)(=O)c2ccc3[nH]c(=O)[nH]c3c2)cc1)N1CCCCC1,inactive
18,CCC(C)Sc1nc2c(cnn2-c2ccc(F)cc2)c(=O)[nH]1 (centres undefined),inactive
19,Brc1c(CSc2nncc3ccccc23)nc2ccccn12,inactive
20,CCCCn1c(N)c(N(CC(C)C)C(=O)c2cccc(S(=O)(=O)N3CC(C)OC(C)C3)c2)c(=O)[nH]c1=O (centres undefined),inactive
21,O=C(Nc1cccc(F)c1)c1coc(=O)c(Br)c1,inactive
22,Cc1ccccc1CC1(CO)CCCN(Cc2ccc3c(c2)OCCO3)C1 (centres undefined),inactive
23,C=CCn1c(SCC(=O)/C(C#N)=C(\C)N)nc2sc(C)c(C)c2c1=O,inactive
24,COc1ccc(N2CC(C(=O)NCCN3C(=O)S/C(=C\c4cccnc4)C3=O)CC2=O)c(OC)c1 (centres undefined),inactive
25,COc1cc(NC(=O)NCC2CCN(Cc3ccc(C)cc3)CC2)cc(OC)c1OC,inactive
26,COc1cccc(/C=C/C(=O)OCC(=O)N2CCCc3ccccc32)c1,inactive

row,SMILES,B-score
1,C=CCc1cccc2cc(C(=O)OCC)c(=O)oc12,inactive
2,CC(C)CC(COCc1ccc(Cl)cc1)N1CCN(C(=O)c2ccc(C(F)(F)F)cc2)CCC1=O (centres undefined),inactive
3,Cc1cccc(CN2CCC(CNC(=O)Nc3ccc(F)c(Cl)c3)CC2)c1,inactive
4,Clc1c(OCCCn2ccnc2)ccc2ccccc12,15 (active)
5,CN(C)CCNc1ccc(-c2n[nH]c(=O)c3ccccc23)cc1[N+](=O)[O-],inactive
6,CCOc1ccccc1NC(=S)NC(=O)CCc1ccccc1,inactive
7,CN(C)c1ccc(/C=C2\NC(=S)N(Cc3ccccc3)C2=O)cc1,14 (active)
8,CCN(CCn1cccn1)Cc1cn[nH]c1-c1ccc(OC)cc1F,inactive
9,N=c1c2c3c(sc2ncn1N)CCCC3,inactive
10,O=C1CSC(c2ccc(Cl)cc2)N1 (centres undefined),inactive
11,Cc1sc2nc(SCC(N)=O)n(C)c(=O)c2c1C,29 (active)
12,CCOc1ccccc1NS(=O)(=O)c1c[nH]c(C(=O)OC)c1,inactive
13,O=C(c1cc(Cl)cc(Cl)c1)N1CCC(=O)N(C(COCc2ccccc2)Cc2ccccc2)CC1 (centres undefined),12 (active)
14,Cc1cc(C(=O)Nc2ccccc2N2CCOCC2)c2ccccc2n1,inactive
15,NC(=O)C1(N2CCCCC2)CCN(C(=O)c2ccc(C#Cc3ccccc3)o2)CC1,inactive
16,CN(C)CCCNC(=O)/C=C/c1ccc(OCc2c(F)cccc2Cl)cc1,16 (active)
17,CC(C)c1c(C(=O)N/N=C/c2ccc(-c3ccccc3)cc2)nnn1-c1nonc1N,inactive
18,O=c1cc(N2CCCCC2)c(-c2ccccc2)nn1Cc1cccc(F)c1,inactive
19,COC(=O)c1c(NC(=O)CN2CCN(S(=O)(=O)c3ccccc3[N+](=O)[O-])CC2)sc2c1CCC(C)C2 (centres undefined),inactive
20,COC(=O)C1=C(C)NC(=O)CC1c1ccccc1OC (centres undefined),inactive
21,O=C(CN1CCN(S(=O)(=O)c2ccc(F)cc2)CC1)Nc1ccccc1F,inactive
22,COc1cc(CCC(=O)Nc2ccncc2Cl)cc(OC)c1OC,inactive
23,COc1ccccc1C(=O)Nc1ccnn1C1CCN(Cc2cnn(C)c2)CC1,inactive
24,COc1ccccc1NS(=O)(=O)c1ccc(C(=O)N2CCN(c3ccccc3O)CC2)cc1,inactive
25,O=S(=O)(c1ccc(Br)cc1)c1nc(-c2ccccc2)oc1N1CCOCC1,11 (active)
26,Cc1ccc(CN(CC(=O)NC2CCCCC2)C(=O)c2csnn2)cc1,inactive

row,SMILES,B-score
1,COc1ccc(-c2cc(C(=O)N3CCN(Cc4ccc5c(c4)OCO5)CC3)on2)cc1OC,inactive
2,COC(C[C@H](O)CC(=O)COCc1ccccc1)OC,inactive
3,Cc1ccccc1OC/C(O)=C(\C#N)c1nc2ccccc2[nH]1,inactive
4,C#CCCCc1nc2ccccc2c(=O)n1N,inactive
5,COc1ccc(/C=C2/S/C(=N/N=C3\CC4CCC3(C)C4(C)C)NC2=O)cc1 (centres undefined),inactive
6,CN1CCN(c2ccc(CNS(=O)(=O)c3cccc(F)c3)cc2)CC1,inactive
7,COC(=O)C(C)Sc1nc2c(c(=O)n(C)c(=O)n2C)n1Cc1cccc(C)c1 (centres undefined),inactive
8,CCOC(=O)c1ccc(-c2ccc(C(=O)Nc3cccnc3)o2)cc1,inactive
9,CCOC(=O)c1cc2cc3ccccc3cc2oc1=O,13 (active)
10,COc1ccccc1CNS(=O)(=O)CC12CCC(CC1=O)C2(C)C (centres undefined),inactive
11,O=C(O)c1ccc(Cn2c(=S)[nH]c3cc(Cl)ccc3c2=O)cc1,inactive
12,C/C(=N\N1CCN(Cc2ccc(C)cc2)CC1)c1ccco1,inactive
13,O=C(Nc1cccc(Cl)c1)c1cc([N+](=O)[O-])ccc1N1CCN(CCO)CC1,inactive
14,CC(=O)Nc1ccc(N2CCOCC2)c(C(=O)Nc2cccc(C)c2)c1,inactive
15,O=C1c2ccccc2C(=O)c2c1cccc2N1CCN(C/C=C/c2ccccc2)CC1,inactive
16,COc1ccccc1CNC(=O)C1CCN(S(=O)(=O)c2ccc3c(c2)CC(C)N3C(=O)C2CC2)CC1 (centres undefined),inactive
17,CC(C)c1nc(CNC(=O)CC2C(=O)NCCN2Cc2cccc(F)c2F)cs1 (centres undefined),inactive
18,COC(=O)Cc1csc(/N=C/c2c(O)n(-c3cccc(C(F)(F)F)c3)c(=O)c3ccccc23)n1,inactive
19,NC(N)=N/N=C/c1ccc(Cl)c([N+](=O)[O-])c1,16 (active)
20,CCOc1ccc(Nc2nc(Cc3nnc(SCC(=O)c4ccc(C)cc4)o3)cs2)cc1,30 (active)
21,Cc1cc(NC(=O)CCN2CCN(Cc3ccccc3)CC2)ccc1Br,20 (active)
22,COCCN(CCOC)S(=O)(=O)c1ccc(/C(O)=C(\C#N)c2nc3ccccc3[nH]2)cc1,11 (active)
23,Oc1c(Br)cccc1/C=N/Nc1c(F)c(F)c(F)c(F)c1F,11 (active)
24,Cc1ccc(CN2CCN(/N=C/c3ccco3)CC2)c(C)c1,inactive
25,CCCCN(C)CCNC(=O)C1CCCN(S(=O)(=O)c2cccc3nsnc23)C1 (centres undefined),25 (active)
26,COCCCNC(=O)/C=C/c1ccc(OCc2c(F)cccc2Cl)cc1,inactive
